# “And” between values parts separate entries of the source, which are not always exact repeats. Equal entries are not always repeated. The source made the active and inactive calls.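 How the source made its calls, unless noted: active means inhibition at or above 50% relative to wild type and mutant plate controls; inactive means inhibition below 50%.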
# Columns and labels:
# [1] = inhibitors of TNFa-induced NFkB p65 translocation, primary screen, imaging, HUVEC, MLSMR starter and 10KST1 sets (AID 438;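 active means inhibition above 20% together with a positive visual image hit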;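 further: compound added about 3h40 before a 20 min TNFalpha stimulation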;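 on inhibition: signal is the nuclear over cytoplasmic p65 intensity ratio per well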); settings: HUVEC TNFa-induced p65 nuclear translocation; cell count: measured here: nuclei count (cytotoxicity indicator), at 2.08 µM; inhibition: at 2 µM, stronger effect = higher value, 0% TNFa-plus-vehicle, 100% no-TNFa wells
# [2] = inhibitors of E-selectin induction by TNFa, primary screen, imaging, HUVEC, immunofluorescence, MLSMR starter and 10KST1 sets (AID 487;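 active means visually confirmed hit in the image check and inhibition above 20%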;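 on inhibition: signal is fraction of cell area covered by stained E-selectin grains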;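 on nuclei count: 100% = median nuclei count of all wells on the same plate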); settings: HUVEC TNFalpha-induced E-selectin immunofluorescence imaging, at 2 µM; inhibition: stronger effect = higher value; nuclei count: measured here: cell number, toxicity
# [3] = DUSP6 inhibitors restoring Erk phosphorylation by chemical complementation, primary imaging in DUSP6-transfected HeLa (AID 609;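 active means compounds giving at least 50% inhibition in the cell-based MKP-3 phosphatase rescue imaging test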;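 on inhibition: phospho-Erk level distribution per well compared with pooled transfected vehicle control wells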); settings: HeLa MKP-3 transfected, phospho-Erk imaging KS statistic, at 10 µM, cells stimulated with TPA for 15 min
# [4] = target: Dual specificity protein phosphatase 6 (Homo sapiens) (UniProt Q16828); test: as above; settings: HeLa MKP-3 transfected, phospho-Erk imaging KS statistic; at 10 µM; stronger effect = higher value; cells stimulated with TPA for 15 min
# Sequence of Dual specificity protein phosphatase 6 (Homo sapiens) (Q16828 whole entry, looked up): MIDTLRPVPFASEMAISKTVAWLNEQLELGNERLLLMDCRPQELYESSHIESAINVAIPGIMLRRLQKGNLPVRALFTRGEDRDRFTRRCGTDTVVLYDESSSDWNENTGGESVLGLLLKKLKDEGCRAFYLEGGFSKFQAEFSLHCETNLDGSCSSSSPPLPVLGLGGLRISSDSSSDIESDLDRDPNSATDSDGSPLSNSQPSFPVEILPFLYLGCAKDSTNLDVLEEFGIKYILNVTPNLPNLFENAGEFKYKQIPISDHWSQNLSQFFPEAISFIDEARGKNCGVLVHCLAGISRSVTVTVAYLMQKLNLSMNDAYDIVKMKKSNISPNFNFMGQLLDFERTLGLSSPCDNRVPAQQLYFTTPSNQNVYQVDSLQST
# [5] = target: Voltage-gated potassium channel subunit beta-2 (Rattus norvegicus) (UniProt P62483); test: KvBeta enzyme negative modulators, primary screen, biochemical, NADPH fluorescence (AID 622;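 active means fluorescence slope higher than the sample average by over 3 SD, cut at about -0.22 in these data, passing the limit was not always enough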;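 further: slope of raw intensity against log time taken from 70 to 1610 s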); settings: recombinant KvBeta, 4-cyanobenzaldehyde reduction, at 10 µM, stronger effect = higher value
# Sequence of Voltage-gated potassium channel subunit beta-2 (Rattus norvegicus) (P62483 whole entry, looked up): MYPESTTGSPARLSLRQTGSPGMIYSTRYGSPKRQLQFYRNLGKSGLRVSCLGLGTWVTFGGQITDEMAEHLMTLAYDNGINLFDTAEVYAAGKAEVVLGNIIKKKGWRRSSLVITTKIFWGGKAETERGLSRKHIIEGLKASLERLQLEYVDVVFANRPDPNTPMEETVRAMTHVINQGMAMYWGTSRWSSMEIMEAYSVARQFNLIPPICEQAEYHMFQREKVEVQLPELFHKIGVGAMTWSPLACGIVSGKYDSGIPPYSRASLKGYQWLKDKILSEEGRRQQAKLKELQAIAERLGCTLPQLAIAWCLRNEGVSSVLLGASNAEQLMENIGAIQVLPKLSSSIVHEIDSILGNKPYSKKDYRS
# [6] = target: Voltage-gated potassium channel subunit beta-2 (Rattus norvegicus) (UniProt P62483); test: KvBeta positive modulators, primary screen, biochemical, NADPH fluorescence (AID 623;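 active means NADPH fluorescence slope more negative than the mean of all samples by about 3 SD, 99.7% confidence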;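 further: fluorescence intensity change per second fitted from 20 to 320 s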); settings: Recombinant KvBeta, NADPH fluorescence decrease slope, 10 min; at 10 µM; stronger effect = lower value
# [7] = target: Alpha-2C adrenergic receptor (Homo sapiens) (UniProt P18825); test: modulators of alpha2C/GIRK thallium flux, primary screen, cell-based, HEK293 alpha2C/GIRK1/2 (AID 624;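 active means fluorescence slope after compound addition differing from the mean of all screened samples at 99.7% confidence, in either direction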;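 further: slope of fluorescence ratio to pre-addition baseline per second over 15 to 24 s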); settings: thallium flux BTC fluorescence, at 10 µM, actives lie on both sides
# Sequence of Alpha-2C adrenergic receptor (Homo sapiens) (P18825 whole entry, looked up): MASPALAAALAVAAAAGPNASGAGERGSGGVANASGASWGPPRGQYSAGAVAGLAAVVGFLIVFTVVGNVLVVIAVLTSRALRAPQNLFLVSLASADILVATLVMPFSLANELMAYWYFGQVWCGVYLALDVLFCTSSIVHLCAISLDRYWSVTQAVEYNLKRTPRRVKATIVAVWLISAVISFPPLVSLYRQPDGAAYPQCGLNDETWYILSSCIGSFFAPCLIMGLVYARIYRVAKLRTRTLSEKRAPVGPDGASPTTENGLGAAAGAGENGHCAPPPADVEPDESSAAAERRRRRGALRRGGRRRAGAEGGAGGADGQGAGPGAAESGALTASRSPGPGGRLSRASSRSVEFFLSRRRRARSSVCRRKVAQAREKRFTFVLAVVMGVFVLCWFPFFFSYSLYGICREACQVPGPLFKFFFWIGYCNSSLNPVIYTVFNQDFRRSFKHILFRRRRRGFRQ
# [8] = inhibitors of larval lipid processing in zebrafish, primary screen, whole organism, PED6 fluorescence, gall bladder and intestine (AID 686;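 active means a full or partial loss of lipid-probe fluorescence in the fish gall bladder, intestine or both, judged by eye; inactive means no fluorescence loss, or compound toxic to the fish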;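 further: larvae 5 to 7 days old with five fish per well; signal comes from phospholipase A2 cleavage of quenched PED6 carried via bile; overnight exposure to compound and PED6 before scoring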); settings: Zebrafish larvae PED6 lipid processing, fluorescence scoring; screened at 20 µM (by protocol)
# [9] = inhibitors of Chlamydomonas gravitaxis, primary screen, whole organism, Chlamydomonas reinhardtii, WT vs cilia-less mutant, absorbance, 96-well (AID 463189); settings: OD600 absorbance, 2 days, at 10 µM, stronger effect = higher value;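 further: 0% = wild type cc124 cells in DMSO and 100% = ciliumless bld1 mutant cells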
# [10] = inhibitors of Sendai virus-induced IRF3 signaling, primary screen, TLR/RLR signaling modifier project, cell-based, Sendai virus stimulus, luciferase, 10K MLSCN set (AID 602276;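 active means inhibition at or above 50% at 10 µM; inactive means inhibition below 50%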;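 further: firefly luciferase from ISG56 promoter only with Renilla not read in this screen; 0% = Sendai virus plus DMSO and 100% = medium plus DMSO without virus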); settings: HEK293 RL24 IRF3 luciferase reporter, at 10 µM, stronger effect = higher value
# [11] = inhibitors of poly I:C-induced TLR3 signaling, primary screen, cell-based, poly I:C stimulus, luciferase, 10K MLSCN set (AID 602277;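 active means inhibition of the reporter signal at or above 50%; inactive means inhibition below 50%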); settings: HEK293-TLR3 RL24 IRF3 luciferase reporter, at 10 µM, stronger effect = higher value
# [12] = inhibitors of mutant huntingtin aggregation, primary screen, imaging, exon1htt(103Q)mCFP cells, high-content imaging (AID 483;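 active means visual image review flags a hit and inhibition of aggregation exceeds 20%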;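 further: compound exposure lasted 3 days before fixation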;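 on nuclei count: percent of the per-plate median nuclei count of sample wells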); settings: exon1htt(103Q)mCFP cell line, aggregate imaging, at 2 µM; inhibition of aggregation: stronger effect = higher value; nuclei count: measured here: cell count, toxicity
# [13] = target: Muscarinic acetylcholine receptor M4 (Homo sapiens) (UniProt P08173); test: compounds altering M4/GIRK thallium flux, either direction, primary screen, M4 allosteric agonist project, cell-based, HEK293 M4/GIRK, BTC-AM (AID 625;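 active means fluorescence slope after compound addition differing from the mean of all tested samples at 99.7% confidence, mostly higher but some lower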;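 further: thallium influx through GIRK channels coupled to M4 in HEK293 cells with BTC-AM dye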); settings: at 10 µM, actives lie on both sides
# Sequence of Muscarinic acetylcholine receptor M4 (Homo sapiens) (P08173 whole entry, looked up): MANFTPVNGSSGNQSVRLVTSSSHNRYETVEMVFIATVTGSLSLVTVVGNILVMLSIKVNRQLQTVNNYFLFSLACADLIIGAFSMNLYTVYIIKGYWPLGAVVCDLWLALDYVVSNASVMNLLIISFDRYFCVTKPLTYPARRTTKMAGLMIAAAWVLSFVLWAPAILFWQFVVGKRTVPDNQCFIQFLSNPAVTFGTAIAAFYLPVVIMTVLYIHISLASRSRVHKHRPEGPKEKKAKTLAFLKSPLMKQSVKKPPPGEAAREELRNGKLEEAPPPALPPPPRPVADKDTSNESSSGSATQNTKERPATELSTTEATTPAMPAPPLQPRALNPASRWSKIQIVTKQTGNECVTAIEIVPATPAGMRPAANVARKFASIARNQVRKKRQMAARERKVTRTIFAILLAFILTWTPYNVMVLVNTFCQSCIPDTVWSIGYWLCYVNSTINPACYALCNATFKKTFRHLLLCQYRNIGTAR
# [14] = measured here: cell density z-score
# [15] = measured here: nuclear c-Myc green intensity z-score
# [16] = measured here: nuclear pErk red intensity z-score, stronger effect = higher value
Structure (SMILES),cell count [1],inhibition [1],inhibition [2],nuclei count [2],"z-score [3, 14]","z-score [3, 15]","z-score [3, 16]",inhibition [4],fluorescence slope [5],NADPH fluorescence slope [6],slope [7],outcome [8],inhibition [9],inhibition [10],inhibition [11],inhibition of aggregation [12],nuclei count [12],fluorescence slope [13]
CC[C@H]1OC(=O)C[C@@H](O)[C@H](C)[C@@H](O[C@@H]2O[C@H](C)C[C@H](N(C)C)[C@H]2O)[C@@H](CC=O)C[C@@H](C)C(=O)C=C[C@]2(C)O[C@H]2[C@@H]1C,610,-3.7% (inactive),-120% (inactive),116%,0.794,-0.225,-0.416,7.39% (inactive),-0.498 (inactive),-2.6e-05 (inactive),0.00472 (inactive),inactive,59.9% (active),6.6% (inactive),61.9% (active),–,–,–
Fc1cc(F)c(F)c(SCCc2ccncc2)c1F,541,-0.9% (inactive),–,–,0.361,0.923,0.0696,-7.28% (inactive),-0.422 (inactive),-1.5e-05 (inactive),0.0056 (inactive),inactive,97.5% (active),7% (inactive),-1.64% (inactive),-11.2% (inactive),104%,–
CCOC(=O)C1=C(C)NC(C)=C(C(=O)OC)C1c1cccc(Cl)c1Cl (stereo unspecified),723,-6.4% (inactive),-52.9% (inactive),142%,0.529,-0.8,1.2,25.1% (inactive),-0.431 (inactive),-6.6e-05 (inactive),0.00394 (inactive),inactive,14.9% (inactive) and 24.6% (inactive),3.98% (inactive),6.81% (inactive),–,–,–
Cc1cc(C)n(S(=O)(=O)Cc2ccccc2)n1,495,0.8% (inactive),-49.2% (inactive),105%,–,–,–,–,-0.531 (inactive),-1.7e-05 (inactive),0.00447 (inactive),inactive,-10% (inactive),15% (inactive),14.8% (inactive),-5.2% (inactive),100%,–
O=c1cc(NCc2ccccc2)nc2n1CCCS2,572,-1.5% (inactive),–,–,-0.588,-0.473,-1.35,-4.7% (inactive),-0.506 (inactive),-0.000115 (inactive),0.00575 (inactive),inactive,4.05% (inactive),-14.4% (inactive),-33.9% (inactive),-16.3% (inactive),94.5%,–
CC[N+](C)(C)Cc1ccccc1Br,649,-4.5% (inactive),-101% (inactive),123%,-1.09,-0.375,0.336,11.3% (inactive),-0.502 (inactive),1.7e-05 (inactive),0.00416 (inactive),inactive,3.29% (inactive) and 10.5% (inactive),19.3% (inactive),30.2% (inactive),–,–,–
CN/C(=C/[N+](=O)[O-])NCCSCc1ccc(CN(C)C)o1,593,-4.1% (inactive),-23.6% (inactive),105%,1.15,-0.304,-1.85,16.8% (inactive),-0.46 (inactive),1.7e-05 (inactive),0.00584 (inactive),inactive,-22.8% (inactive),13.1% (inactive),30.9% (inactive),–,–,–
COc1ccccc1Nc1ncnc2c1cnn2-c1cccc(C)c1,398,-11% (inactive),-38.9% (inactive),133%,-0.0649,-0.454,0.131,-2.59% (inactive),-0.356 (inactive),-3.8e-05 (inactive),–,inactive,4.11% (inactive),-27.1% (inactive),-52.1% (inactive),23.4% (inactive),92.4%,0.00739 (inactive)
Clc1ccc2c(c1)C(N1CCNCC1)=Nc1ccccc1O2,676,-0.2% (inactive),-61.7% (inactive),119%,-1.22,-0.679,1.28,-7.45% (inactive),-0.471 (inactive),-7.1e-06 (inactive),–,inactive; toxic,-13.2% (inactive) and 2.47% (inactive),1.94% (inactive),23.6% (inactive),16.3% (inactive),73.5%,–
Cc1c(O)c(CN2CCCCC2)cc2c3c(c(=O)oc12)CCC3,706,-5.5% (inactive),-1.4% (inactive),130%,0.172,-1.04,-0.433,-10.6% (inactive),-0.00734 (inactive),-1.2e-06 (inactive),–,inactive,1.32% (inactive),12.6% (inactive),14.9% (inactive),2.7% (inactive),106%,0.00439 (inactive)
CC1(C)SC2[C@H](NC(=O)C(NC(=O)N3CCNC3=O)c3ccccc3)C(=O)N2C1C(=O)O (stereo partly specified),705,-9.5% (inactive),-58.5% (inactive),117%,0.0464,-0.196,-0.885,15.3% (inactive),-0.461 (inactive),-5.2e-05 (inactive),0.00535 (inactive),inactive,6.16% (inactive),3.1% (inactive),37.2% (inactive),–,–,–
Cc1nnc(SCC2=C(C(=O)O)N3C(=O)[C@@H](NC(=O)Cn4cnnn4)[C@H]3SC2)s1,628,-2.9% (inactive),-103% (inactive),125%,-0.857,0.639,1.89,-6.41% (inactive),-0.495 (inactive),-4.7e-05 (inactive),0.00463 (inactive),inactive,9.57% (inactive) and 15.2% (inactive),9.64% (inactive),21.6% (inactive),–,–,–
Cc1ccc(C2C3CN(C(C)C)CC=C3C(C#N)=C(N)C2(C#N)C#N)cc1 (stereo unspecified),620,0.1% (inactive),-85.5% (inactive),145%,1.72,2.35,0.446,70.4% (inactive),-0.33 (inactive),-1.4e-05 (inactive),-0.00688 (active),inactive,8.92% (inactive),22.9% (inactive),22.3% (inactive),–,99.1%,–
Cc1ccc(N(CC2=NCCN2)c2cccc(O)c2)cc1,561 and 534,-6.5% (inactive) and 2.1% (inactive),-44.6% (inactive) and -23.4% (inactive),136% and 125%,-1.49 and -0.829,1.38 and 2.5,-0.739 and 1.17,5.79% (inactive),-0.452 (inactive) and -0.478 (inactive),-5.4e-05 (inactive) and -3.9e-05 (inactive),–,inactive,4.48% (inactive) and 1.6% (inactive) and -7.32% (inactive),0.917% (inactive) and -3.85% (inactive),21.2% (inactive) and 12.9% (inactive),-6.5% (inactive) and -10.5% (inactive),106% and 78.7%,–
Cc1cc(NS(=O)(=O)c2ccc(N)cc2)no1,614,2.1% (inactive),-43.4% (inactive),117%,-1.02,-0.449,1.11,-5.24% (inactive),-0.445 (inactive),-2.3e-05 (inactive),0.00461 (inactive),inactive,1.6% (inactive),19.8% (inactive),31.9% (inactive),–,–,–
CN1CCN(C2=Nc3ccccc3Oc3ccc(Cl)cc32)CC1,536,-3.1% (inactive),-3.4% (inactive),105%,-0.87,0.672,-0.787,14.6% (inactive),-0.437 (inactive),-4.1e-05 (inactive),–,inactive; toxic,27.3% (inactive) and 39.2% (inactive),13.8% (inactive),41.9% (inactive),-4.5% (inactive),91.8%,–
Cc1nc2sc(C#N)c(N)c2c2c1CCCC2,603,0.2% (inactive),0.2% (inactive),96.3%,-2.36,2.17,-1.05,9.07% (inactive),-0.0248 (active),-1e-05 (inactive),–,inactive,3.68% (inactive),-2.92% (inactive),-41.1% (inactive),-143% (inactive),3.6%,0.00523 (inactive)
O=C(c1ccc2c(c1)OCCO2)N1CCCCC1,580,-15% (inactive),-38.6% (inactive),122%,–,–,–,–,-0.406 (inactive),1.1e-06 (inactive),0.00377 (inactive),–,-4.88% (inactive),8.03% (inactive),18.3% (inactive),-3.4% (inactive),106%,–
Cc1oncc1C(=O)Nc1ccc(C(F)(F)F)cc1,554,-5.4% (inactive),-80% (inactive),111%,0.779,0.543,0.25,-10.4% (inactive),-0.489 (inactive),-4.6e-05 (inactive),0.00635 (inactive),inactive,-2.73% (inactive) and -10% (inactive),-116% (inactive),-197% (inactive),–,–,–
CC(C)Cc1ccc(C(C)C(=O)O)cc1 (stereo unspecified),604,-0.8% (inactive),-67.2% (inactive),132%,-0.577,-0.145,0.0811,-0.828% (inactive),-0.469 (inactive),-4.6e-05 (inactive),0.00562 (inactive),inactive,1.82% (inactive) and -1.73% (inactive),-8.48% (inactive),-4.09% (inactive),–,–,–
Nc1ccc(S(=O)(=O)Nc2ncccn2)cc1,603,-1.5% (inactive),-68.8% (inactive),130%,1.12,-1.89,1.02,5.79% (inactive),-0.5 (inactive),-6.3e-05 (inactive),0.00507 (inactive),inactive,-12.2% (inactive),15.1% (inactive),–,-4.1% (inactive),87.5%,–
CNCCCN1c2ccccc2CCc2ccccc21,539,-8.9% (inactive),-27% (inactive),118%,-1.38,-0.202,2.91,15.3% (inactive),-0.533 (inactive),-5.3e-05 (inactive),0.00468 (inactive),inactive,-1.03% (inactive) and 0.865% (inactive),0.658% (inactive),24.2% (inactive),–,–,–

# — PubChem BioAssay
